Data on seven compounds can be found in PubChem BioAssay (NCI).

This is part of a sample that, as a whole, favours compounds with a hit. Of some 83,000 tested, about 20% had one in any assay.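 Activity criterion: percent growth below 10, measured after cells in 96-well plates were exposed to a single compound concentration for 48 hours.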 A number with no mark means an inactive call. Calls of active or inactive are those of the source.

Common to all, as to test: NCI-60 one-dose screen, 48 h (100 = growth as untreated, 0 = no growth, -100 = all killed)
Assay [1] deals with HCT-15 colon. The settings on record: 10 µM unless noted.
In assay [2] the test system is HT29 colon. The settings on record: 10 µM unless noted.
Assay [3] deals with SNB-75 CNS. The settings on record: 10 µM unless noted.
Assay [4] relates to SNB-19 CNS. The following applies: 10 µM unless noted.
Assay [5] relates to U251 CNS. The settings on record: 10 µM unless noted.
The test system of assay [6] is PC-3 prostate. The following applies: 10 µM unless noted.
Assay [7] has as its system SK-MEL-5 melanoma. The following applies: 10 µM unless noted.
Assay [8] deals with UACC-62 melanoma. The settings on record: 10 µM unless noted.
Assay [9] has as its system LOX IMVI melanoma. The settings on record: 10 µM unless noted.
Assay [10] has as its system SK-MEL-28 melanoma. The following applies: 10 µM unless noted.
For assay [11], the system named is SK-MEL-2 melanoma. The following applies: 10 µM unless noted.
The test system of assay [12] is EKVX NSCLC. The following applies: 10 µM.
The test system of assay [13] is SN12C renal. The following applies: 10 µM unless noted.
The test system of assay [14] is UO-31 renal. The settings on record: 10 µM unless noted.
The subject of assay [15] is TK-10 renal. The settings on record: 10 µM unless noted.
Assay [16] relates to ACHN renal. The following applies: 10 µM unless noted.
In assay [17] the test system is CAKI-1 renal. The settings on record: 10 µM unless noted.
Assay [18] deals with A498 renal. The settings on record: 10 µM unless noted.
Assay [19] has as its system CCRF-CEM leukemia. The settings on record: 10 µM.
For assay [20], the system named is MOLT-4 leukemia. The following applies: 10 µM unless noted.

Consider `Cc1ccc(C(=O)Nc2ccc(CN3CCN(C)CC3)c(C(F)(F)F)c2)cc1C#Cc1cncc2ncccc12`, for which the growth in assay [1] was -92.9% (active); in assay [2] it was -89.3% (active); in assay [3], -83.9% (active); in assay [4], -99.3% (active); in assay [5] it was -93.8% (active); in assay [6] it was -69.3% (active). For the same compound, the growth in assay [7] is -99.3% (active); in assay [8], -84.8% (active); in [9], -79% (active); in assay [10], -90.4% (active); in [11], -78.7% (active); in [12], -71.8% (active). The growth is -98.2% (active) in assay [13]; -96.3% (active) in assay [14]; -98.8% (active) in assay [15]; -98.9% (active) in assay [16]; 1.96% (active) in [17]; -95.5% (active) in assay [18]. The figures for the growth in [19] and in [20] were -56.2% (active) and -58.9% (active), respectively.
With `COc1ccc(-c2nc(Nc3nc4ccccc4[nH]3)nc(N)c2C#N)cc1`, the growth was 101% in [1]; 96% in [2]; 84.9% in assay [3]; 98.1% in assay [4]; 110% in assay [5]; 88.1% in assay [6]. The growth in [7] was 95.3%; in assay [8], 89.3%; in assay [9], 93.9%; in assay [10], 114%; in [11] it was 97.6%; in assay [12], 92.4%. The growth was 90.8% in assay [13]; 72.9% in assay [14]; 95.9% in assay [15]; 96.6% in assay [16]; 93.3% in assay [17]; 119% in [18]. Besides, the growth in [19] was 95.4%; in assay [20], 95%.
Consider `CCOC(=O)C1=C(c2ccccc2)NC(=O)NC1CN1C(=O)c2ccccc2C1=O` (stereo not given), for which the growth is 115% in assay [1]; 110% in assay [2]; 98.8% in [3]; 107% in assay [4]; 102% in [5]; 100% in assay [6]. For the same compound, the growth in [7] was 104%; in [8] it was 98.5%; in assay [9] it was 110%; in assay [10], 105%; in assay [11] it was 101%; in [12], 130%. Further, the growth in assay [13] was 107%; in [14], 102%; in [15], 111%; in assay [16], 111%; in assay [17], 105%; in [18] it was 118%. Also, the growth in assay [19] is 54.4%; in [20], 2.02% (active).
As to `COC(=O)c1ccc2[nH]c(O)c(C(=Nc3ccc(N(C)C(=O)CN4CCN(C)CC4)cc3)c3ccc(C)cc3)c2c1`, the growth is -38.5% (active) in [1]; -23.3% (active) in assay [2]; -26.8% (active) in [3]; -10.6% (active) in assay [4]; -77.2% (active) in [5]; -16% (active) in [6]. Further, the growth in assay [7] is -73.1% (active); in assay [8], -19% (active); in assay [9], 4.3% (active); in assay [10], -8.16% (active); in [11], -31.6% (active); in [12], 23%. Besides, the growth in assay [13] was 9.81% (active); in assay [14] it was -81.2% (active); in assay [15], -82.7% (active); in assay [16] it was -61.1% (active); in assay [17], -41.6% (active); in [18], -73.8% (active). The growth was 1.57% (active) in assay [19] and -24.6% (active) in assay [20].
Take `O=C(Nc1ccc(Cl)cn1)C1(c2ccccc2)CCCCC1`: the growth in assay [1] is 112%; in assay [2] it was 85.6%; in assay [3], 106%; in [4], 106%; in [5] it was 97.5%; in assay [6] it was 104%. Besides, the growth in [7] is 91.6%; in assay [8], 94.4%; in assay [9] it was 101%; in assay [10], 105%; in [11], 116%; in assay [12] it was 96%. Further, the growth was 106% in assay [13]; 181% in [14]; 126% in assay [15]; 112% in assay [16]; 120% in assay [17]; 141% in assay [18]. Moreover, the growth was 14.1% in assay [19] and 63.3% in [20].
Turning to `COc1ccc(C2C3(C#N)C(N)=NC(=C(C#N)C#N)C23C#N)cc1OC` (stereo not given), the growth in assay [1] was 114%; in [2] it was 116%; in assay [3], 107%; in assay [4], 106%; in assay [5], 103%; in [6], 111%. The growth in assay [7] is 105%; in assay [8] it was 99.8%; in assay [9], 98.7%; in assay [10], 115%; in assay [11], 104%; in assay [12], 94.6%. Also, the growth in assay [13] is 109%; in assay [14] it was 91%; in [15] it was 114%; in assay [16], 106%; in assay [17] it was 86.9%; in [18], 101%. For the same compound, the growth is 92.3% in assay [19] and 102% in [20].
As to `Cc1ccc(C(=O)Nc2ccc(CN3CCN(C)CC3)c(C(F)(F)F)c2)cc1C#Cc1cnc(N)c2ccc(C#N)cc12`, the growth in [1] is 23.2%; in assay [2], 10.5%; in [3] it was 51.5%; in assay [4], 63.3%; in [5], 48.9%; in assay [6], 51.7%. Moreover, the growth in assay [7] was 13.5%; in [8] it was 25.4%; in assay [9], 21%; in [10] it was 12.9%; in assay [11], 25.1%; in assay [12] it was 53.4%. Further, the growth in assay [13] is 24.1%; in [14], 14.3%; in assay [15] it was 52.7%; in assay [16], 9.19% (active); in [17] it was 33.6%; in assay [18], 35.7%. The growth in [19] was 7.71% (active); in [20] it was -8.2% (active).
